# According to PubChem BioAssay (NCI):
# Compounds without any hit were thinned out: in the full panel of roughly 83,000, 20% have a hit.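 48-hour exposure, single concentration, 96-well plates; percent growth endpoint where 0 means no net growth. Active: below 10.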 Unmarked numbers belong to inactive results. The source made the active and inactive calls.
# Test system: HL-60(TB) leukemia
# Assay: NCI-60 one-dose screen, 48 h (100 = growth as untreated, 0 = no growth, -100 = all killed)
# Details: 10 µM unless noted
row,Structure (SMILES),growth
1,Cc1nn(-c2ccccc2)c(Cl)c1/C=C/C(=O)c1ccc(F)cc1,47.1%
2,C/C=C(\C)C(=O)N[C@H]1C(O)C[C@]2(C)C3CC[C@@]4(C)C(CC[C@@H]4C(C)N(C)C)C3CCC2C1O (some centres undefined),5.7% (active)
3,CCOC(=O)C#Cc1c(C(=O)OCC)nnn1[C@@H]1O[C@H](COC)[C@@H](OC)[C@H]1OC,47.5%
4,COc1cccc(/C=C/C(=O)c2c(C)nc3ccccc3c2/C=C/c2ccc(C)cc2)c1OC,36%
5,COc1ccc(-n2cc(-c3ccccc3)c3c(SCC(=O)N/N=C/c4ccc([N+](=O)[O-])cc4)ncnc32)cc1,103%
6,C#Cc1cccc(Nc2nc3ccc([N+](=O)[O-])cc3nc2Nc2cccc(C#C)c2)c1,-33.9% (active)
7,c1ccc(CSc2nnc3c4c5c(sc4nc(-c4cccnc4)n23)CCCCCC5)cc1,4% (active)
8,O=c1c2cc(F)ccc2sc2c(NCCCNCCO)nc3ccccc3c12,6.49% (active)
9,OC(c1cc2cc(Cl)ccc2c2cc(C(F)(F)F)ccc12)C1CCCCN1 (centres undefined),-61.1% (active)
10,FC(F)(F)C1=NNC(c2ccc3ccccc3c2)=NN1,101%
11,O=C1CCc2c(sc3[nH]c(=S)n(Cc4ccccc4)c(=O)c23)C1,10.9%
12,Cc1oc2nc[nH]c(=O)c2c1C(=O)/C=C/c1ccc(Br)cc1,-4.98% (active)
13,Cc1cc(=O)oc2c1ccc1oc(C(=O)c3ccccc3)c(C)c12,75.2%
14,CCN(C(=O)N1CCN(c2cc3c(cc2F)c(=O)c(C(=O)O)cn3C2CC2)CC1)c1nc(-c2ccc(C)cc2)cs1,7.49% (active)
